Experimental findings from article PMC4552634, “A New Set of Chemical Starting Points with Plasmodium falciparum Transmission-Blocking Potential for Antimalarial Drug Discovery” (PLoS ONE, 2015) are described below.

Hit rate of the full screen: of about 13,000 compounds, about 3,200 (25%) showed an effect of 50% or more. The list shows a part of the results.

The assay relates to P. falciparum stage V gametocytes. Also on record: BacTiter-Glo ATP luminescence viability of purified stage V gametocytes in 384-well plates, per cent inhibition versus DMSO. The settings on record: 48 h, 5 µM; inhibitor.
On to `NC(=O)CN1CC=C(c2c[nH]c3ccc(Br)cc23)CC1` [TCMDC-131969], for which the % Inhibition (commonly the change of the read-out against control, counted positive when it falls) turned out to be -24.55%.
`Cc1cc(C)c(O)c(-c2cc(C(=O)Nc3ccc(S(=O)(=O)N4CC(C)OC(C)C4)cc3)[nH]n2)c1` (stereo not drawn) [TCMDC-125184]: the “% Inhibition” value came to -32.33%.
Take `O=C(Nc1cccc(-c2nn3ccccc3c2-c2ccnc(Nc3cccc(F)c3)n2)c1)c1c(F)ccc(F)c1Cl` [TCMDC-135830]: the “% Inhibition” value worked out at 19.22%.
The value for `NC1CCN(Cc2cccc(-c3ccc(-c4nc5ccccc5[nH]4)s3)c2)C1.O=C(O)C(F)(F)F` (stereo not drawn) [TCMDC-133869] was 26.1%.
On to `O=C(O)C(F)(F)F.c1cncc(CCNCc2ccc(-c3ccc(-c4nc5ccccc5[nH]4)s3)cc2)c1` [TCMDC-132876], for which the “% Inhibition” value was -17.55%.
Turning to `Fc1ccc(Nc2n[nH]c(CNC3CCN(Cc4ccc(Cl)c(Cl)c4)CC3)n2)cc1` [TCMDC-138655], the “% Inhibition” value came to -23.76%.
The same measure for `CCC(C)CNC(=O)CN1CN(c2ccccc2)C2(CCN(C(=O)c3ccc(Br)cc3)CC2)C1=O` (stereo not drawn) [TCMDC-125167]: -9.167%; for `O=C(NCc1cccc(C(F)(F)F)c1)c1ccc(-c2nc3cc(F)c(F)cc3[nH]2)cc1` [TCMDC-140461]: 13.57%.
The value for `COc1cc(CCCON2C(N)=NC(N)=NC2(C)C)cc(OC)c1OC` [TCMDC-131726] was 7.417%.
The same measure for `Cc1[nH]c(C)c(-c2ccc(-c3ccc4c(c3)OCO4)nc2)c(=O)c1Br` [TCMDC-136161]: 79.48%; for `CC(C)(C)c1cc(C(=O)N2CCC(c3ccccn3)CC2)n(Cc2ccccc2)n1` [TCMDC-133770]: -53.32%.
As to `O=C(Nc1ccc(-c2nc3ccccc3[nH]2)cc1)c1ccc([N+](=O)[O-])s1` [TCMDC-123726], the “% Inhibition” value is 9.602%.
`COc1cccc(-c2csc(C(=O)NCC3CCN(Cc4ccc(C(C)C)cc4)C3)c2)c1` (stereo not drawn) [TCMDC-134439]: the “% Inhibition” value stood at 107.3%.
As to `CN1CCN(c2ccnc3cc4c(cc23)N(Cc2ccccc2)CC4)CC1` [TCMDC-139341], the “% Inhibition” value was -3.615%.
Consider `CC(=O)Nc1ccc(CCNC(C)Cc2ccc(C(=O)Nc3ccc(CC(C)NCCc4cccc(Cl)c4)cc3)cc2)cc1` (stereo not drawn) [TCMDC-139828], for which the “% Inhibition” value was 108.3%.
As for `O=C(Nc1ccc(-c2nc3ccccc3[nH]2)cc1)c1cnc(Cl)c(Cl)c1` [TCMDC-125109], the “% Inhibition” value was -47.86%.
The value for `CCNc1cc(C(=O)N[C@@H](Cc2ccccc2Cl)[C@H](O)CNC(C)CCCC(C)C)cc(N2CCCCS2(=O)=O)c1` (stereo partly drawn) [TCMDC-135224] was 92.78%; that for `Brc1ccsc1-c1nc(NC2CCN(Cc3ccccc3)CC2)no1` [TCMDC-134188] was 10.75%; that for `O=C(c1cccs1)N1CCN(c2ccc([N+](=O)[O-])c(NC3CC3)c2)CC1` [TCMDC-123877] was 88.85%.
For the compound `CCN1CCN(CCCNc2ccnc3cc(Cl)ccc23)CC1` [TCMDC-137588], the “% Inhibition” value was 6.527%.
The same measure for `Oc1cc(Nc2ccnc3cc(-c4ccc(CN5CCCCC5)o4)c(Cl)cc23)c(Cl)cc1F` [TCMDC-138470]: 7.124%; for `O=C(Nc1ccc(Cl)c(C(F)(F)F)c1)NC1CCN(CCCCCNC(=O)C2CC2c2ccc(Cl)c(Cl)c2)CC1` (stereo not drawn) [TCMDC-136260]: 59.16%; for `Cc1cc(NCCc2ccccc2)nc(/N=C(\N)Nc2cccc([N+](=O)[O-])c2)n1` [TCMDC-138371]: 3.581%.
`CCCCN(CCCC)Cc1cc2ccccc2cc1O` [TCMDC-137590]: the “% Inhibition” value is -20.89%.
The same measure for `Cc1noc(C)c1-c1cccc(CNCc2ccc(-c3cccc(-c4nc5cc(F)ccc5[nH]4)c3)cc2)c1.O=C(O)C(F)(F)F` [TCMDC-133060]: 13.66%.
In the case of `COc1ccc(CN2CCN(C(=O)c3cccs3)CC2)c(O)c1` [TCMDC-139298], the “% Inhibition” value worked out at 16.42%.
The same measure for `Oc1cc2ccccc2cc1CNC1CCCCC1` [TCMDC-131977]: -28.97%; for `CN1CCCC(CN2CCN(Cc3ccc(-c4ccc(-c5nc6ccc(F)cc6[nH]5)cc4)cc3)CC2)C1` (stereo not drawn) [TCMDC-133908]: 90.06%.
As for `N=c1c2c(n(Cc3ccccc3)c3c1CCC3)CCCC2` [TCMDC-124229], the “% Inhibition” value is on record as -1.262%.
The value for `CCCCCCNC(=O)c1nn(CCN2CCC(N3CCCC3)CC2)cc1-c1ccc(Cl)c(Cl)c1` [TCMDC-141907] was 27.94%.
`N#Cc1ccc(N2C[C@@H](OCc3ccccc3)C[C@H]2C(=O)NCCC(c2ccccc2)c2ccccc2)c2ccccc12` [TCMDC-135421]: the “% Inhibition” value amounted to 62.52%.
In the case of `O=C(/C=C/c1ccccc1O)N1CCC(CCN2CCC(c3c[nH]c4ccccc34)CC2)CC1` [TCMDC-139712], the “% Inhibition” value is 101.8%.
On to `CN(c1ccc2c(c1)nc(NCc1ccc(F)cc1)n2C)c1ccnc(Nc2ccc(CS(C)(=O)=O)cc2)n1` [TCMDC-138747], for which the “% Inhibition” value was 36.21%.
The same measure for `CCCNCc1ccc(-c2ccc(CN(CCOC)C(=O)c3cnc(C)cn3)cc2)nc1` [TCMDC-141534]: 98.71%; for `Cc1cc(NC(=O)NCCN2CCC(NS(=O)(=O)c3cccc(Br)c3)C2)c2ccccc2n1` (stereo not drawn) [TCMDC-136138]: 15.89%.
As for `COc1cccc(-c2cccc(-c3ccc(NC(=O)c4ccc([N+](=O)[O-])o4)cc3)n2)c1` [TCMDC-124806], the “% Inhibition” value is on record as 99.55%.
The same measure for `COc1ccc2nccc([C@@H](O)CN3CCC(NCc4cc5c(Cl)cc(Cl)cc5[nH]4)CC3)c2c1` [TCMDC-140649]: 102.2%.
Consider `CC(C)Nc1cc(C(=O)N[C@@H](Cc2ccccc2)[C@H](O)CNC(C)(C)c2cccc(C(F)(F)F)c2)cc(N2CCCCS2(=O)=O)c1` [TCMDC-135204], for which the “% Inhibition” value is recorded as 0.5792%.
Consider `CCn1cc2c3c(cc(C(=O)N[C@@H](Cc4ccccc4)[C@H](O)CNCc4cccc(OC)c4)cc31)N(C)S(=O)(=O)CC2` [TCMDC-135784], for which the “% Inhibition” value is 29.74%.
As for `CC(=O)COc1c(C2CCN(CCCCNC(=O)c3ccc(-c4ccc(C(F)(F)F)cc4)cc3)CC2)ccc2c1CCCC2` [TCMDC-138738], the “% Inhibition” value stood at 105.6%.
Turning to `Cc1noc(C)c1-c1ccc2c(Nc3ccccc3C(C)(C)C)c(C(=O)NCc3ccccc3)cnc2c1.Cl` [TCMDC-136366], the “% Inhibition” value turned out to be -19.07%.
The value for `C#CCNC(=O)c1ccc(-c2ccnc(Nc3cccc(CCCN4CCOCC4)c3)n2)s1` [TCMDC-136764] was 20.31%; that for `CC1(C)N=C(N)N=C(N)N1OCCCOc1cccc2ccccc12` [TCMDC-131626] was 30.73%; that for `c1ccc(-c2nc3ccccc3[nH]2)c(Nc2ccnc3cc(-c4nccs4)ccc23)c1` [TCMDC-138346] was 44.29%.
Consider `CC(C)N1CCC(N(Cc2ccc(-c3ccc(C(F)(F)F)cc3)cc2)C(=O)Cn2c(CCc3cccc(F)c3F)cc(=O)c3cn(C)nc32)CC1` [TCMDC-136048], for which the “% Inhibition” value is reported as 117.7%.
The same measure for `CC(C)(C)c1ccc(CN2CCCCC(NC(=O)c3cc(-c4cccc(Cl)c4)cs3)C2)cc1` (stereo not drawn) [TCMDC-134468]: -11.91%; for `COc1ccc(CCNc2nc(NCc3ccccc3)c3cc(OC)c(OC)cc3n2)cc1OC` [TCMDC-132017]: 95.97%.
As to `CCCCCCCC1CC(CC(=O)Nc2ccnc3ccc(OC)cc23)CN1C(=O)OC(C)(C)C` (stereo not drawn) [TCMDC-139304], the “% Inhibition” value was determined as 29.24%.
